JMJD2A Tudor inh – JMJD2A Tudor domain (human) inhibition | O75164 | Potency, µM (top dose mostly 114 µM), hits mostly inhibitors | 390,000 compounds, 4.4% hits | AlphaScreen JMJD2A-Tudor / H3K4me3 peptide binding; note: nearly all actives have a fitted effect of over 50% in size
HP1b binding inh – HP1-beta chromodomain-methylated histone interaction inhibition; Potency, µM (highest dose often 114 µM), hits mostly inhibitors; P83916; 390,000 compounds, 0.56% hits; AlphaScreen HP1-beta / biotin-H3K9me3 peptide binding; note: nearly all actives have a fitted effect of over 70% in size
Target sequence (P83916 whole entry, looked up): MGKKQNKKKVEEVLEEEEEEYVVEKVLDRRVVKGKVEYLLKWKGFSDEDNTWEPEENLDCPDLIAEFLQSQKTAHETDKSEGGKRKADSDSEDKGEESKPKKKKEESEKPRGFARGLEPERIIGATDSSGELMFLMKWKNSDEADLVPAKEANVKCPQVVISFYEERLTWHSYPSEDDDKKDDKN
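HP1-beta protein (50 nM final) preincubated 30 min at room temperature with biotinylated H3(1-18)K9me3 peptide (50 nM) in PBS pH 7.4, 0.01% Tween-20, then compound added for 30 min. AlphaScreen streptavidin donor/nickel chelate acceptor beads (10 ug/mL final), 30 min dark, luminescence read.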
Six1-Eya2 blk – Six1/Eya2 interaction inhibition; activity change, % (concentration not given with the values); 360,000 compounds, 0.56% hits; AlphaScreen GST-Six1/His-Eya2 binding, biochemical; active compounds read low; AID 651725; in the data active = activity change below about -65%; inconclusive = mostly about -30% to -63%
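Compounds are tested against tagged Six1 and Eya2 proteins bridged by glutathione donor and nickel acceptor beads; after a one-hour incubation at 37 °C without light, AlphaScreen emission is recorded.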
G9a block – blocks human histone lysine methyltransferase G9a; Q96KQ7; 350,000 compounds, 8.8% hits; Potency, µM (top dose mostly 102 µM), hits mostly inhibitors; G9a H3K9 monomethylation, AlphaScreen, 2 h; note: nearly all actives have a fitted effect of over 75% in size
Target sequence (Q96KQ7 913-1193 limits assumed): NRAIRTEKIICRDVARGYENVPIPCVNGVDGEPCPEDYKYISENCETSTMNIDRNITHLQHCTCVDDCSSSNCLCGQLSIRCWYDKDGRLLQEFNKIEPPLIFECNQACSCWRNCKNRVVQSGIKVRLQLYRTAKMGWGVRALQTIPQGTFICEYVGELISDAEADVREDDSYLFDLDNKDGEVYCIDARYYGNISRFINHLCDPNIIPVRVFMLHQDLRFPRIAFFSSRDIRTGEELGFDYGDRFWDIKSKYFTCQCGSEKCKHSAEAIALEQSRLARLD
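Methyltransferase reactions run at room temperature for 2 h (20 nM enzyme, 500 nM biotin-H3K9 peptide, 20 uM SAM) after a 15 min compound preincubation; product detected by AlphaScreen beads and anti-H3K9me1 antibody.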
BAZ2B block – blocks human BAZ2B | Q9UIF8 | AlphaScreen BAZ2B-H3K14Ac peptide displacement | Potency, µM (series often up to 114 µM), usual class: inhibitors | 360,000 compounds, 4.4% hits | AID 504333; note: nearly all actives have a fitted effect of over 60% in size
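AlphaScreen luminescence quantifies BAZ2B engagement of H3K14Ac peptide; the protein and biotinylated peptide are both at 50 nM final, buffer PBS pH 7.4 with 0.01% Tween-20, all steps at room temperature.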
CtBP-E1A blk – CtBP/E1A binding inhibition. AlphaScreen GST-E1A/His-CtBP binding, 1536-well; active compounds read low. activity change, % (no concentration beside the values). 340,000 compounds, 0.49% hits; in the data active = activity change below about -65%; inconclusive = mostly about -30% to -63%
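GST-E1A and His-tagged CtBP (125 nM each as 5X stock) were preincubated with pin-transferred compound for 2 h at 37 °C in the dark, then glutathione donor and nickel acceptor beads were added for 1 h before AlphaScreen reading.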
Each line names hits and unclear results; the compound was inactive in the other large screens. Most compounds without a hit are left out; they make up all but 10% or so of the library. Unless noted, calls come from the whole dose curve; as a rule, active = well fitted inhibition curve with a large enough effect; inconclusive = small, poorly fitted or top-dose-only effect; inactive = no such curve, though single readings can be large or run the other way.

Fc1ccc(Nc2nc(N3CCOCC3)nc(N3CCOCC3)n2)cc1	JMJD2A Tudor inh inconclusive, G9a block 45µM, BAZ2B block inconclusive
CC(=O)Nc1cccc(NC(=O)c2ccc(C)c([N+](=O)[O-])c2)c1	none
COc1ccc(/C=N/NC(=O)c2cc3c(OC)ccc(OC)c3[nH]2)cc1O	Six1-Eya2 blk inconclusive, G9a block inconclusive, CtBP-E1A blk inconclusive
CCC(C)(C)n1nnnc1C(c1cc2ccc(C)cc2[nH]c1=O)N(Cc1cccnc1)Cc1ccco1 (stereo unspecified)	JMJD2A Tudor inh inconclusive, G9a block 50µM, BAZ2B block inconclusive
O=C(NNS(=O)(=O)c1ccc(C(=O)NC2CCCC2)cc1)c1ccncc1	JMJD2A Tudor inh 1.3µM, G9a block 50µM
O=C(Nc1ccc(N2CCN(C(=O)c3ccccc3F)CC2)cc1)c1ncn[nH]1	Six1-Eya2 blk -72, CtBP-E1A blk inconclusive (no result: BAZ2B block)
COc1cc(C2C(C(C)=O)=C(O)C(=O)N2Cc2ccccc2)ccc1O (stereo unspecified)	G9a block 45µM
COC/C=C/C1=CC2=CC(=O)C(C)(OC(=O)c3cnc4ccccc4n3)C(=O)C2=CN1c1ccc(CO)cc1 (stereo unspecified)	BAZ2B block 10µM (no result: JMJD2A Tudor inh, HP1b binding inh, Six1-Eya2 blk, G9a block, CtBP-E1A blk)
CCN(CC)C(=O)C1CCCN(C/C=C/c2ccccc2)C1 (stereo unspecified)	JMJD2A Tudor inh 4.5µM, HP1b binding inh inconclusive, G9a block 10µM, BAZ2B block 56µM
CN(C)/C=C(\C#N)C(=O)N/N=C/c1ccc(Cl)cc1	none (no result: CtBP-E1A blk)
COc1cccc(Nc2ccc(N3CCCCC3)cc2)c1OC	JMJD2A Tudor inh 31.6µM, HP1b binding inh 31.6µM, BAZ2B block 14.1µM (no result: Six1-Eya2 blk, CtBP-E1A blk)
O=C(O)CCC(=O)Nc1ccc(-c2csc(Nc3cccc4ccccc34)n2)cc1	none
Cc1ccc2c(c1)c1c(n2CC(O)CNC(CO)(CO)CO)CCCC1 (stereo unspecified)	JMJD2A Tudor inh inconclusive, G9a block 50µM, BAZ2B block inconclusive
FC(F)(F)c1ccccc1-c1cc(NCc2cccs2)ncn1	none (no result: JMJD2A Tudor inh, HP1b binding inh, Six1-Eya2 blk, BAZ2B block, CtBP-E1A blk)
N#Cc1cccc(NC(=O)C2CCN(c3ncccn3)CC2)c1	none (no result: Six1-Eya2 blk, CtBP-E1A blk)
Cc1cc(SCC(=O)Nc2ncc(Cl)cc2Cl)nc2ccccc12	none
Cc1ccc2nc(SCc3nc4ccccc4c(=O)[nH]3)[nH]c2c1	JMJD2A Tudor inh inconclusive, G9a block 40µM
Cc1ccc(-c2nc(CS(=O)CC(=O)NCc3ccccc3)c(C)o2)cc1 (stereo unspecified)	G9a block 50µM
COc1ccc(C(Nc2cc(C)ccn2)c2ccc3ccc(C)nc3c2O)cc1 (stereo unspecified)	JMJD2A Tudor inh inconclusive, G9a block 3.98µM
C=CCn1c(-c2ccc(OC)c(OC)c2)n[nH]c1=S	JMJD2A Tudor inh 25µM
CCOCC(=O)Nc1cc(Cl)ccc1C	none
COc1ccc(O)c(-c2c(-c3ccc(Cl)cc3)n[nH]c2C)c1	JMJD2A Tudor inh inconclusive, G9a block 25µM, BAZ2B block inconclusive
O=c1c(NCc2cccs2)nccn1-c1ccc(F)cc1	none (no result: Six1-Eya2 blk, CtBP-E1A blk)
CC(=O)Nc1ccc(S(=O)(=O)Nc2nc3ccccc3nc2Nc2ccc(S(N)(=O)=O)cc2)cc1	G9a block 44.7µM
COc1cc(C2/C(=C(\O)c3ccc4c(c3)OCCO4)C(=O)C(=O)N2Cc2ccccc2)ccc1O (stereo unspecified)	BAZ2B block 50µM (no result: G9a block)
COc1ccc(CCNC(=O)c2ccc(Cn3c(=O)c4ccccc4n(CC(=O)C(C)(C)C)c3=O)cc2)cc1OC	none (no result: Six1-Eya2 blk, CtBP-E1A blk)
Cc1nc2sc(C(c3cccs3)N3CCC(C(N)=O)CC3)c(O)n2n1 (stereo unspecified)	none
CC12CCC(C/C1=N\N=C1\NC(=O)/C(=C\c3cccc(Br)c3)S1)C2(C)C (stereo unspecified)	JMJD2A Tudor inh inconclusive, G9a block 1.26µM
N#CC1=C(S)N(c2ccc(F)cc2)C(c2ccco2)NC1=O (stereo unspecified)	G9a block 8.9µM
CC(C)c1ccc(NC(=O)CCS(=O)(=O)c2ccc(Br)s2)cc1	G9a block inconclusive (no result: Six1-Eya2 blk, CtBP-E1A blk)
O=C(O)CNc1ccccc1C(=O)O	JMJD2A Tudor inh 56µM, BAZ2B block inconclusive (no result: G9a block)
CCOC(=O)Nc1cccnc1Sc1ccc(Cl)cc1	none (no result: G9a block, BAZ2B block)
